In PubChem BioAssay:
Inconclusive results are not listed. Activity calls are given as the source filed them.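 How the source made its calls, unless noted: active means aptamer binding inhibition above 30%, about 3 SD of noise from non-fluorescent compounds; inactive means inhibition at or below 30%.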

Tests used:
[1] = rapamycin-like changes in RPL19A-GFP expression – cell-based, S. cerevisiae, multiplex flow cytometry, primary screen (AID 1862; in the data active means percent of DMSO control GFP below about 86%;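 further: lower values mimic rapamycin by blocking the RPL19A rise seen in DMSO cells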); details: S. cerevisiae RPL19A-GFP strain, flow cytometry fluorescence, 3 h; at 10 µM; stronger effect = lower value
[2] = TOR pathway GLN3 branch reporter MEP2-GFP changes – S. cerevisiae, multiplex flow cytometry, primary screen (AID 1867;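 active means GFP response, as percent of the DMSO control, above the screen-wide mean plus 3 SD, about 139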;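 further: median GFP channel fluorescence of barcode-gated MEP2-GFP cells measured by flow cytometry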); details: S. cerevisiae MEP2-GFP strain, 3 h, at 10 µM, stronger effect = higher value, 100% means same as DMSO wells
[3] = TOR pathway RTG branch CIT2 reporter changes – S. cerevisiae, GFP fusion, multiplex flow cytometry, primary screen (AID 1870;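 active means percent response above a set limit, the screen-wide mean plus 3 SD, cut at about 130% in these data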;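 further: barcoded CIT2-GFP strain pooled with four other GFP strains with rapamycin as positive control; median GFP fluorescence per well over plate mean of DMSO wells so 100% = DMSO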); details: S. cerevisiae CIT2-GFP expression, 3 h, at 10 µM, stronger effect = higher value
[4] = TOR pathway LAP4-GFP level changes – S. cerevisiae, multiplex flow cytometry, primary screen (AID 1873;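 active means GFP signal, as percent of the solvent control, above the screen mean plus 3 SD, about 149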); details: S. cerevisiae LAP4-GFP expression, 3 h, at 10 µM, stronger effect = higher value
[5] = yeast AGP1-GFP level changes, GLN3 branch – cell-based, multiplex flow cytometry, S. cerevisiae, primary screen (AID 1887;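 active means GFP signal above the screen-wide mean plus 3 SD, that is over about 124.5% of the solvent control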;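 further: AGP1-GFP fusion strain of S. cerevisiae within a five-strain barcoded multiplex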); details: 3 h, at 10 µM, stronger effect = higher value
[6] = reduced mouse 2C T cell binding to pMHC/ICAM-1 vesicles – MLPCN validation set, flow cytometry, LFA-1/ICAM-1 modulator project, pilot screen (AID 2523;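 active means response below a set limit, under 55% cells CD8-positive and vesicle-bound, and CD8 cells' 90th-percentile brightness under 279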;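 on vesicle binding response: mean PE anti-B7-1 fluorescence of CD8+ cells relative to row control; 100% = QL9-loaded vesicles with DMSO vehicle in the same plate row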); details: 2C mouse CD8+ T cells, at 7 µM, stronger effect = lower value; double positive events: measured here: CD8+/vesicle+ event percentage
[7] = biological target: Integrin beta-1 (Homo sapiens) + Integrin alpha-4 (Homo sapiens) (UniProt P13612+P05556); experiment: alpha4beta1 integrin LIBS antibody binding reduction – U937 cells, HUTS-21 mAb, flow cytometry, validation set, VLA-4 allosteric modulator project, pilot screen (AID 2674;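 active means inhibition above 50%, about 3 SD of the validation set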;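 further: antibody binding induced by the VLA-4 ligand LDV present at three times its Kd; 0% = LDV ligand with antibody and no compound and 100% = antibody without LDV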); details: HUTS-21 LIBS mAb binding, at 6.7 µM, stronger effect = higher value, binding induced by LDV ligand
[8] = calorie-restriction mimetic ROS inhibitors, yeast – validation compound set, pilot screen (AID 2706;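 active means superoxide response below 65% of plate, a cut near 3 SD across the whole screen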;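 further: yeast exposed to compound for one week at 30 degrees C before staining; 100% = mean of all compound wells on the same plate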); details: S. cerevisiae aging, superoxide DHE fluorescence; at 10 µM; stronger effect = lower value
[9] = biological target: Beta-adrenergic receptor kinase 1 (Homo sapiens) (UniProt P25098); experiment: GRK2 binders displacing RNA aptamer, biochemical, validation, human GRK2, bead flow cytometry (AID 488806); details: bead-bound GRK2, FAM-aptamer displacement, at 10 µM, stronger effect = higher value
[10] = biological target: Beta-2 adrenergic receptor (Homo sapiens) (UniProt P07550); experiment: agonist-induced loss of surface beta2AR – cell-based, FAP fluorogen, flow cytometry, validation set, pilot screen (AID 504459;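 active means percent response above 42, roughly 3 SD of non-fluorescent test compounds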;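 further: agonist-driven loss of surface beta2AR via internalization measured by FAP dye flow cytometry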); details: Am2.2-beta2AR cells, at 10 µM, stronger effect = higher value
[11] = biological target: AP-2 complex subunit beta (Homo sapiens) (UniProt P63010); experiment: beta-arrestin/AP2 interaction blockers – biochemical, validation set, GST-AP2 beads, flow cytometry, pilot screen (AID 504541;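 active means inhibition above 54%, about 3 SD of non-fluorescent compounds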;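 further: AP2 carries R879A mutation and is captured from E. coli lysate; bead-bound FITC arrestin peptide fluorescence measuring arrestin peptide binding to AP2; 0% = DMSO wells and 100% = excess unlabeled arrestin peptide control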); details: FITC arrestin peptide, at 10 µM, stronger effect = higher value, AP2 beta2 appendage fragment, R879A mutant
[12] = cytosolic pH regulators acting via V-ATPase – S. cerevisiae, pHLuorin, HTS validation (AID 504600; in the data active means response above about 15%;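 further: plate controls were DMSO for no effect and reference compound for full effect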); details: V-ATPase proton transport, at 10 µM, stronger effect = higher value
[13] = test system: anti-desmoglein-3 scFv antibody binding to human DSG3; experiment: blockers of pathogenic pemphigus antibody–desmoglein-3 binding – biochemical, validation compound set, bead-based, flow cytometry, pilot screen (AID 588368;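 active means binding below the plate cutoff, the plate median minus 3 SD, with a reading above zero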;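 further: signal is the median channel fluorescence of bead-bound GFP antibody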); details: Protein G beads, DSG3-Fc, scFv-GFP binding, at 10 µM, stronger effect = lower value
[14] = Nile Red efflux blockade in pump-expressing yeast – validation compound set, multiplex, phenotypic, pilot screen (AID 588506;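 active means efflux inhibition above 0.42, the validation set average plus 4 SD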;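 further: Nile Red retained in cells so higher fluorescence means more efflux inhibition; 0 = negative control wells and 1 = enniatin B 25 µM full block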); details: S. cerevisiae pump-expressing triplex, Nile Red efflux flow cytometry; at 10 µM; stronger effect = higher value; the pumps come from Candida albicans
[15] = biological target: ATP-binding cassette sub-family B member 6 (Homo sapiens) (UniProt Q9NP58); experiment: blockers of ABCB6-driven porphyrin uptake – K562-ABCB6 cells, flow cytometry, validation set, pilot screen (AID 588550;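 active means inhibition above the screen-wide mean plus 3 SD, about 51%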;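 further: 0% = DMSO wells and 100% = benzethonium chloride 70 µM positive control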); details: K562-ABCB6 porphyrin accumulation, 1 h, at 10 µM, stronger effect = higher value
[16] = AML differentiation inducers, ER-HoxA9 marrow cells – cell-based, GFP/MAC1 double positive, flow cytometry, validation set, primary screen (AID 588685;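 active means differentiation response of at least 50%, scaled between solvent and reference control, from cells with both markers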;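 further: compound exposure lasts four days before antibody staining and flow analysis; 0% = DMSO wells and 100% = 5 µM fulvestrant positive control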); details: stronger effect = higher value, normalized: vehicle 0, fulvestrant 100

Chain of ATP-binding cassette sub-family B member 6 (Homo sapiens) (Q9NP58 whole entry, looked up): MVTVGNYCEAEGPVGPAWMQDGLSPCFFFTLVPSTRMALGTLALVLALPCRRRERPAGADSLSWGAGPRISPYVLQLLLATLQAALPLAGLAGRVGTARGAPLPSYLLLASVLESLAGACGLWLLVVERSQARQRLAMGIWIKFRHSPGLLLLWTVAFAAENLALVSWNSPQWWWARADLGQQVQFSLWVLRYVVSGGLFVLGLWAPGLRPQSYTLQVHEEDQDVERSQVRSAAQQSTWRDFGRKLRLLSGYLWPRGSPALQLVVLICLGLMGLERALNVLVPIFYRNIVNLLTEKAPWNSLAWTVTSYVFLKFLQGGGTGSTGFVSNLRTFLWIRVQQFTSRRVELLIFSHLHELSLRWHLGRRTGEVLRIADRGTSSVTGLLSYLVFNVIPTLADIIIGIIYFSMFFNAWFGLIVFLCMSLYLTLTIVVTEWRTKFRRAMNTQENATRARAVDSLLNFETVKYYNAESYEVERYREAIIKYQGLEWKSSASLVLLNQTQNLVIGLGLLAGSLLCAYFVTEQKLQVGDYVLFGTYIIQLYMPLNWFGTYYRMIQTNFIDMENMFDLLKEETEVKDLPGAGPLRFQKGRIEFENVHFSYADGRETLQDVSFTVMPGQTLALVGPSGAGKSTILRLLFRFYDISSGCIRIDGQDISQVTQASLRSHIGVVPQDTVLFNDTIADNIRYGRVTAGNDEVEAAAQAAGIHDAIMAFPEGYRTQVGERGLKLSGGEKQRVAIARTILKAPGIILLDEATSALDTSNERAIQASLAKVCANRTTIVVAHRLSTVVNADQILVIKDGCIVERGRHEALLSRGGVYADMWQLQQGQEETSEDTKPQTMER
Chain of Beta-2 adrenergic receptor (Homo sapiens) (P07550 whole entry, looked up): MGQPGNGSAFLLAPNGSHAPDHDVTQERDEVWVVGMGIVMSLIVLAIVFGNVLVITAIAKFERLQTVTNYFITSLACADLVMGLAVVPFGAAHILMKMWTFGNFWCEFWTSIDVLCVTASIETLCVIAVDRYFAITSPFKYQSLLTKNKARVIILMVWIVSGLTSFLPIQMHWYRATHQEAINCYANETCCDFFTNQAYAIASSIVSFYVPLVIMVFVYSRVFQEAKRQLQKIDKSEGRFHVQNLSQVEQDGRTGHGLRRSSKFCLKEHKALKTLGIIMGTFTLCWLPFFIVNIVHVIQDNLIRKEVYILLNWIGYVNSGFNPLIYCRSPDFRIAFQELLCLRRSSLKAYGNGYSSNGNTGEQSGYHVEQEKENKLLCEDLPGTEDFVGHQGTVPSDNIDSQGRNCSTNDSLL
Chain of Beta-adrenergic receptor kinase 1 (Homo sapiens) (P25098 whole entry, looked up): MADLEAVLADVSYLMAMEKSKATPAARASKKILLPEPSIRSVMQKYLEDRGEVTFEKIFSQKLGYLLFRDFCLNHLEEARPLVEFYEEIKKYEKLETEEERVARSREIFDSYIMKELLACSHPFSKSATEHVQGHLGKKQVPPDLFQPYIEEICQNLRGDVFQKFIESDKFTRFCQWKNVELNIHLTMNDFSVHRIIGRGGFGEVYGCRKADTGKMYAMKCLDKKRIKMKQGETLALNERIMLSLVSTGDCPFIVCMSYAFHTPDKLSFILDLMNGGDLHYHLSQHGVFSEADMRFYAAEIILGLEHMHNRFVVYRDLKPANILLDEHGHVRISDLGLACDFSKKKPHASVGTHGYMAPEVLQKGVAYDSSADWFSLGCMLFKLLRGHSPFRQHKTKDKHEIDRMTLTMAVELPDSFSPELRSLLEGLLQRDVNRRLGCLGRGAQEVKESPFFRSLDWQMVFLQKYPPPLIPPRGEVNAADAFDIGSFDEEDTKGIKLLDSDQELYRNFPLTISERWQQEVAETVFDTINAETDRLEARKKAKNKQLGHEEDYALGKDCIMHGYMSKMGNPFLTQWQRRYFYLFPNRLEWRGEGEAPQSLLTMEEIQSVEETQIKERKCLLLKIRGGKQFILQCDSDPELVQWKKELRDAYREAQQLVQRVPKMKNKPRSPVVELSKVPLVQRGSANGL
Chain of Integrin beta-1 (Homo sapiens) + Integrin alpha-4 (Homo sapiens) (P05556 whole entry, looked up): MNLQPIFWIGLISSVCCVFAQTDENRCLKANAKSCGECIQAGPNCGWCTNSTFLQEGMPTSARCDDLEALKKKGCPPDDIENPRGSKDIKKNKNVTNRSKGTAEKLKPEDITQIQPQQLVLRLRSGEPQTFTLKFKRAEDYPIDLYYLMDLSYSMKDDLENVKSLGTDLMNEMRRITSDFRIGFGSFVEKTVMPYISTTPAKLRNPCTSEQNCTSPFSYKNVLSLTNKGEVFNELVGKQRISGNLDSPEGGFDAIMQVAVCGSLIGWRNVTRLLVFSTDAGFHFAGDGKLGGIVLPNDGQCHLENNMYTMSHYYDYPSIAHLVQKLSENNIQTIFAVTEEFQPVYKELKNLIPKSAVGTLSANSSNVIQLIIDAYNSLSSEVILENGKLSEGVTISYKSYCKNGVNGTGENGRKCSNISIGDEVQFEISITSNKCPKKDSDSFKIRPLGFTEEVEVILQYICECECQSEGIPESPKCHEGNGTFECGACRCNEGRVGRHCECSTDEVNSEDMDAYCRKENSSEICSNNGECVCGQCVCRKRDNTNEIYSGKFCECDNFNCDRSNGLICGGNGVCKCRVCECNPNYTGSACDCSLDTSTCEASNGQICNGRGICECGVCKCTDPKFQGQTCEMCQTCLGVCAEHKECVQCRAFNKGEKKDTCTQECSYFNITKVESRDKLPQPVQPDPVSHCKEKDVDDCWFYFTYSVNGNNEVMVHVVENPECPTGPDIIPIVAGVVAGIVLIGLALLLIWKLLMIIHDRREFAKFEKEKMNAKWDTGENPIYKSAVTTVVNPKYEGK
Chain of Integrin beta-1 (Homo sapiens) + Integrin alpha-4 (Homo sapiens) (P13612 whole entry, looked up): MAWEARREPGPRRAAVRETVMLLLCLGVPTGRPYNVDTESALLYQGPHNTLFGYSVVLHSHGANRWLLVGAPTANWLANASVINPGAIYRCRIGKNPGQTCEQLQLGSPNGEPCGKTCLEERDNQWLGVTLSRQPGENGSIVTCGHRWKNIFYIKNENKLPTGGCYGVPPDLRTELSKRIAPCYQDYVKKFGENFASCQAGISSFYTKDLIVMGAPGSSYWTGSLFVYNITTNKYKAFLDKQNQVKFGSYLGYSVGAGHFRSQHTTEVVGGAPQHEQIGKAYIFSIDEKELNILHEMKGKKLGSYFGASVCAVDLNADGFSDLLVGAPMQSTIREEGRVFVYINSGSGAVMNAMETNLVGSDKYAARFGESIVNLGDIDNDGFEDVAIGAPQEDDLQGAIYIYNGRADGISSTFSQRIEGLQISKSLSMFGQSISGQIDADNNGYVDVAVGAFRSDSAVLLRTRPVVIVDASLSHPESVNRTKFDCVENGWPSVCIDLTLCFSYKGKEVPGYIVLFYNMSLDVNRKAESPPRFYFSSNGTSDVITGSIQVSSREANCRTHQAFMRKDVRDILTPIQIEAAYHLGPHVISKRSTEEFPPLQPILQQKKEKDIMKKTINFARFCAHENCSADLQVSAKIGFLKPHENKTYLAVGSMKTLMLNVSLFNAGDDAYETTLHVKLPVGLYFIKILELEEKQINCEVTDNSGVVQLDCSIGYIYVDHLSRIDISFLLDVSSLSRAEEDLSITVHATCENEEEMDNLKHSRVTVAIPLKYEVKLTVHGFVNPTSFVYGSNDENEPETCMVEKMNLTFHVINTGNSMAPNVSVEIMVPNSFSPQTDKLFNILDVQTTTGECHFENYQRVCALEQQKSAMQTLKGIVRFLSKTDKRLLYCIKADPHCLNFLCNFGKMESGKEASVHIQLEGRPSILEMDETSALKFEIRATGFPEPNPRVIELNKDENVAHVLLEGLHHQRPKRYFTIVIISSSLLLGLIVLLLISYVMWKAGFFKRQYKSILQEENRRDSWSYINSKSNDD
Chain of AP-2 complex subunit beta (Homo sapiens) (P63010 whole entry, looked up, the tested form may be a part, one chain of several): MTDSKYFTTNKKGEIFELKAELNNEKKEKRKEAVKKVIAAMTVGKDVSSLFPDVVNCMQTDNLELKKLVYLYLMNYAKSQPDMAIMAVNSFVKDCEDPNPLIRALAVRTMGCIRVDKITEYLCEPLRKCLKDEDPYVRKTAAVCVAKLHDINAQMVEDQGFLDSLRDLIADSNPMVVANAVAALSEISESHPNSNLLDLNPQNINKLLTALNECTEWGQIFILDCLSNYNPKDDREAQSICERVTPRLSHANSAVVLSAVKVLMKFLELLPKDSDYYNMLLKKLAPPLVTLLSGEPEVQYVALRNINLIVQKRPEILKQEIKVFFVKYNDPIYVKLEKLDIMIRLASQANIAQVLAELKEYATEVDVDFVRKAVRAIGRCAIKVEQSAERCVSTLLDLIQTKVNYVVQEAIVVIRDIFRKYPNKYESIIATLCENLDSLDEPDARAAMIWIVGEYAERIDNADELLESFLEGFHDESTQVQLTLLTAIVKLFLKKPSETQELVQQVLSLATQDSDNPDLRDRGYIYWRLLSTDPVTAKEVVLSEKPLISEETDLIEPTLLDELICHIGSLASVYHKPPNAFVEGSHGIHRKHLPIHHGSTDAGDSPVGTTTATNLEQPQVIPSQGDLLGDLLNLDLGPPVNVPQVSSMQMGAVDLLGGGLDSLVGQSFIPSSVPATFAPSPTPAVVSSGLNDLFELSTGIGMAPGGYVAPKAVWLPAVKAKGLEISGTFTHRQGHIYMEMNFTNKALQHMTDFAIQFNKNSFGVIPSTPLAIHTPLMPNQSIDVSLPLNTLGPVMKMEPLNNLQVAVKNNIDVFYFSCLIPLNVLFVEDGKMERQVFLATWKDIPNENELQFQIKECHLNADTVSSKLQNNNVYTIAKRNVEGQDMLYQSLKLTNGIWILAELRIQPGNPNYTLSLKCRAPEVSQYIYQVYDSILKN

Row | SMILES | percent of DMSO control GFP [1] | GFP response vs DMSO [2] | percent response of DMSO control [3] | GFP response vs DMSO [4] | GFP response, % of DMSO [5] | double positive events [6] [%] | vesicle binding response [6] | inhibition [7] | superoxide response (% of plate) [8] | aptamer binding inhibition [9] | response [10] | inhibition [11] | response [12] | binding (% of control) [13] | efflux inhibition (fraction of control) [14] | inhibition [15] | differentiation response [16]
1 | O=C(NCCc1c[nH]c2ccccc12)c1cccnc1 | 101% (inactive) | 101% (inactive) | 98.6% (inactive) | 113% (inactive) | 103% (inactive) | 61.5 | 188% (inactive) | 2.3% (inactive) | 93.7% (inactive) | 3% (inactive) | -0.09% (inactive) | 17.6% (inactive) | -6.3% (inactive) | 90.1% (inactive) | 0.3 (inactive) | 6% (inactive) | 12% (inactive)
2 | CC(=O)C1=C(O)C(=O)N(CC(=O)O)C1c1ccccc1Cl (stereo not drawn) | 93.5% (inactive) | 136% (inactive) | 88.6% (inactive) | 82.5% (inactive) | 90.3% (inactive) | 54.3 | 175% (inactive) | 10.3% (inactive) | 106% (inactive) | 4% (inactive) | -4% (inactive) | 1.11% (inactive) | 0% (inactive) | 100% (inactive) | -0.2 (inactive) | 13% (inactive) | -4.91% (inactive)
3 | CC(=O)Nc1ccccc1C(=O)C(=O)Nc1ccccc1 | 99.1% (inactive) | 99.6% (inactive) | 99.6% (inactive) | 114% (inactive) | 97.5% (inactive) | 60.9 | 83.6% (inactive) | 6.4% (inactive) | 102% (inactive) | 1% (inactive) | -12.9% (inactive) | 35.2% (inactive) | -3.86% (inactive) | 95.3% (inactive) | -0.35 (inactive) | 2% (inactive) | 29.6% (inactive)
4 | COCCCN1C(=O)C(=O)/C(=C(/O)c2ccc3c(c2)CC(C)O3)C1c1cccnc1 (stereo not drawn) | 101% (inactive) | 102% (inactive) | 101% (inactive) | 114% (inactive) | 111% (inactive) | 59 | 137% (inactive) | 3.14% (inactive) | 97.1% (inactive) | -1% (inactive) | -22.5% (inactive) | 1.96% (inactive) | -1.78% (inactive) | 108% (inactive) | 0 (inactive) | 4% (inactive) | -9.91% (inactive)
5 | CCN(CC)CCOC(=O)C(c1ccccc1)c1ccccc1 | 102% (inactive) | 108% (inactive) | 91.9% (inactive) | 90.1% (inactive) | 95.6% (inactive) | 59.4 | 91.8% (inactive) | -4.6% (inactive) | 105% (inactive) | 3% (inactive) | 2.02% (inactive) | 59.1% (active) | -3.97% (inactive) | 99% (inactive) | 0.3 (inactive) | 6% (inactive) | 37.4% (inactive)
6 | COc1cc(C(=O)NCCc2c[nH]c3ccccc23)ccc1OCc1c(C)noc1C | 96.7% (inactive) | 106% (inactive) | 98.6% (inactive) | 120% (inactive) | 93.5% (inactive) | 56 | 295% (inactive) | -15.4% (inactive) | 110% (inactive) | 0% (inactive) | 6.37% (inactive) | -0.24% (inactive) | 1.87% (inactive) | 107% (inactive) | -0.03 (inactive) | 3% (inactive) | 10.4% (inactive)
7 | Cc1coc2c1c(C)cc1oc(=O)c(Cc3ccccc3)c(C)c12 | 100% (inactive) | 98.7% (inactive) | 102% (inactive) | 93.7% (inactive) | 101% (inactive) | 56.9 | 138% (inactive) | -11.8% (inactive) | 90.7% (inactive) | -1% (inactive) | -0.64% (inactive) | 16.9% (inactive) | 18.1% (active) | 97.9% (inactive) | -0.14 (inactive) | 1% (inactive) | -8.96% (inactive)
8 | CC(=O)NC1C(OCc2ccccc2)OC(COC(C)=O)C(OC(C)=O)C1OC(C)=O (stereo not drawn) | 104% (inactive) | 104% (inactive) | 106% (inactive) | 91.5% (inactive) | 96% (inactive) | 65.2 | 183% (inactive) | -44% (inactive) | 105% (inactive) | 2% (inactive) | 1.83% (inactive) | -2% (inactive) | -3.81% (inactive) | 104% (inactive) | 0.12 (inactive) | 2% (inactive) | -6.03% (inactive)
9 | CCOC(=O)C1CCCN(Cc2nc(Cc3cccc(F)c3)no2)C1 (stereo not drawn) | 99.1% (inactive) | 92.6% (inactive) | 92.4% (inactive) | 94.8% (inactive) | 87.2% (inactive) | 58.5 | 172% (inactive) | 5.61% (inactive) | 90.5% (inactive) | -1% (inactive) | 20.7% (inactive) | 3.77% (inactive) | -3.88% (inactive) | 106% (inactive) | 0.1 (inactive) | 10% (inactive) | 8.59% (inactive)
